High-throughput results deposited in PubChem BioAssay by National Center for Advancing Translational Sciences (NCATS).
Most compounds without a hit are left out; they make up all but 10% or so of the library.
CtBP-E1A blk: inhibitors of CtBP/E1A interaction; activity change, % (test concentration not listed); AlphaScreen GST-E1A/His-CtBP binding, 1536-well; hits give low values; AID 651724; actives 0.49% (n = 340,000); in the data active = activity change below about -65%; inconclusive = mostly about -30% to -63%
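Steps: dispense buffer (Tris pH 8.0, NaCl 300 mM, TCEP 1 mM, BSA, Tween 20); add 5X protein mix (GST-E1A, His-CtBP, 125 nM each); pin 23 nL compound; 2 h at 37 °C, dark; add 5X beads (50 ug/mL); 1 h; read.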
JMJD2A Tudor inh: blocks the human JMJD2A Tudor domain | AlphaScreen JMJD2A-Tudor / H3K4me3 peptide binding | actives 4.4% (n = 390,000) | Potency, µM (highest dose often 114 µM), actives largely listed as inhibitors | AID 504339; also: nearly all actives have a fitted effect of over 50% in size
G9a inh: inhibitors of human histone lysine methyltransferase G9a. actives 8.8% (n = 350,000). Potency, µM (titrated, usually from 102 µM), most hits filed as inhibitors. Q96KQ7. G9a H3K9 monomethylation, AlphaScreen, 2 h. AID 504332; also: nearly all actives have a fitted effect of over 75% in size
Target sequence (Q96KQ7 913-1193 limits assumed): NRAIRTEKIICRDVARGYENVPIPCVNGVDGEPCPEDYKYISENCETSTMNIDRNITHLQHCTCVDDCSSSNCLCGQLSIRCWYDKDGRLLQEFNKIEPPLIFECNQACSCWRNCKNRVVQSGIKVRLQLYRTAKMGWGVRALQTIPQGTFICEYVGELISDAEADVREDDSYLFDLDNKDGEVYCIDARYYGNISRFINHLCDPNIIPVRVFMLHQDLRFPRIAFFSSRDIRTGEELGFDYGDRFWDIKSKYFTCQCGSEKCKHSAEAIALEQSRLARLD
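G9a (20 nM) was preincubated 15 min with compound, then reacted 2 h at room temperature with 500 nM biotin-H3K9 peptide and 20 µM SAM. Monomethyl-H3K9 detected by AlphaScreen using anti-H3K9me1 antibody.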
Six1-Eya2 blk: inhibitors of human Six1/Eya2 interaction | Q15475+O00167 | actives 0.56% (n = 360,000) | AID 651725 | activity change, % (concentration not given with the values) | AlphaScreen GST-Six1/His-Eya2 binding, biochemical; hits give low values; in the data active = activity change below about -65%; inconclusive = mostly about -30% to -63%
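AlphaScreen with GST-Six1 and His-Eya2 (5X mix: 250 nM and 500 nM), glutathione donor and nickel acceptor beads; buffer 50 mM Tris pH 8.0, 300 mM NaCl, 1 mM TCEP; 1 h at 37 C in the dark.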
BAZ2B inh: BAZ2B (human) inhibition; actives 4.4% (n = 360,000); AlphaScreen BAZ2B-H3K14Ac peptide displacement; Potency, µM (highest dose often 114 µM), hits mostly inhibitors; also: nearly all actives have a fitted effect of over 60% in size
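Multi-concentration screen (max 110 uM) measuring displacement of acetylated histone H3 peptide from BAZ2B by AlphaScreen, using 50 nM protein, 50 nM peptide and 10 ug/mL streptavidin donor plus Ni-chelate acceptor beads.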
HP1b chromo inh: inhibitors of HP1-beta chromodomain binding to methylated histone tails. P83916. Potency, µM (doses to about 114 µM), actives largely listed as inhibitors. AlphaScreen HP1-beta / biotin-H3K9me3 peptide binding. actives 0.56% (n = 390,000); also: nearly all actives have a fitted effect of over 70% in size
Target sequence (P83916 whole entry, looked up): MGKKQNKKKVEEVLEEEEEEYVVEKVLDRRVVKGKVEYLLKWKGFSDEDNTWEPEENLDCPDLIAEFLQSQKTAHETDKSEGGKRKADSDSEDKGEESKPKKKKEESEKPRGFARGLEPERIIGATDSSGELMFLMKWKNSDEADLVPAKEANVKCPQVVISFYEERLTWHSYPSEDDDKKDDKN
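AlphaScreen: HP1-beta (50 nM) preformed 30 min with biotin-H3(1-18)K9me3 peptide (50 nM) in PBS pH 7.4, 0.01% Tween-20. Compound added for 30 min at RT, then streptavidin donor/nickel chelate acceptor beads (10 ug/mL) for 30 min.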
Each line names hits and unclear results; the compound was inactive in the other large screens. Unless noted, calls follow the shape of the dose curve; as a rule, active = well fitted inhibition curve with a large enough effect; inconclusive = small, poorly fitted or top-dose-only effect; inactive = no such curve, though single readings can be large or run the other way.

O=C1NC(=O)C(=Cc2cc(Cl)ccc2OCc2ccc(C(=O)O)cc2)C(=O)N1	G9a inh 31.6µM
O=C(CNC(=O)c1ccccc1)NCC(=O)OCC(=O)c1ccc([N+](=O)[O-])cc1	G9a inh 8.91µM
CC(=O)O[C@H](CC(=O)O)C[N+](C)(C)C	none
CN(C)CCN(C(=O)c1ccc(S(=O)(=O)N2CCc3ccccc32)cc1)c1nc2ccc(F)cc2s1	JMJD2A Tudor inh inconclusive, G9a inh 3.55µM, BAZ2B inh inconclusive
c1ccc2c(c1)c1cccc3ccc4cccc2c4c31	none
CCN(CC)CCCN=Cc1c(O)n(Cc2ccc(F)cc2)c(=O)[nH]c1=O	none
CCCCCCCCCCCCCCCCOC[C@@H](COP(=O)([O-])OCC[N+](C)(C)C)OC(C)=O	none (no result: CtBP-E1A blk, JMJD2A Tudor inh, Six1-Eya2 blk, BAZ2B inh, HP1b chromo inh)
CCOC(=O)[C@]12Cc3cc(OC)ccc3[C@H]1N(Cc1ccccc1)C(=O)c1ccccc12	none (no result: G9a inh, BAZ2B inh)
COc1ccc(C(=O)O[C@H]2CC[C@@]3(C)C4CCC5[C@]6(O)C[C@H](O)[C@@]7(O)C(CN8C[C@@H](C)CC[C@H]8[C@@]7(C)O)[C@]6(O)C[C@@]53O[C@@]42O)cc1OC (some centres undefined)	none (no result: CtBP-E1A blk, JMJD2A Tudor inh, Six1-Eya2 blk, BAZ2B inh, HP1b chromo inh)
CCOC(=O)CSc1nn(-c2ccccc2)c(=S)s1	none
CN1C(=O)C(=Cc2ccccc2OCc2ccc(Cl)cc2)C(=O)N(C)C1=O	none
C=CCn1c(=O)c(C=Nc2c(OC)cccc2[N+](=O)[O-])c(O)n(CCCC)c1=O	BAZ2B inh inconclusive
c1ccc(N2CCC3(CCNCC3)CC2)cc1	none (no result: CtBP-E1A blk, JMJD2A Tudor inh, Six1-Eya2 blk, BAZ2B inh, HP1b chromo inh)
C[C@@H]1C(=O)O[C@H]2C[C@@]34[C@H]5C[C@@H](C(C)(C)C)[C@]36[C@@H](OC(=O)[C@@H]6O)O[C@@]4(C(=O)O5)[C@]21O	none
C=CCn1c(=O)c(C=Nc2cccc([N+](=O)[O-])c2)c(O)n(CCCC)c1=O	JMJD2A Tudor inh inconclusive, G9a inh 70.8µM
O=C(Nc1ccccc1)N1CC[C@@]2(CCCN(C(=O)Oc3ccccc3)C2)C1	none (no result: CtBP-E1A blk, JMJD2A Tudor inh, Six1-Eya2 blk, BAZ2B inh, HP1b chromo inh)
COc1ccc2c(c1)CC1(CN2C)C(=O)NC(=O)N(c2ccc(F)cc2)C1=O (centres undefined)	G9a inh 20µM
CC[C@H](CO)NC(=O)[C@H]1C=C2c3cccc4[nH]cc(c34)C[C@@H]2N(C)C1	G9a inh 7.94µM (no result: CtBP-E1A blk, JMJD2A Tudor inh, Six1-Eya2 blk, BAZ2B inh, HP1b chromo inh)
C=CCN1C(=O)/C(=C/c2ccc3c(c2)CCCN3CCC)C(=O)NC1=S	JMJD2A Tudor inh 56.2µM, G9a inh 14.1µM, BAZ2B inh 44.7µM, HP1b chromo inh inconclusive
O=C(Nc1cccc(F)c1)N1CC2(CCNCC2)C1	none (no result: CtBP-E1A blk, JMJD2A Tudor inh, Six1-Eya2 blk, BAZ2B inh, HP1b chromo inh)
O=C1C(c2ccccc2)=C(N2CC2)c2ccccc21	CtBP-E1A blk inconclusive, JMJD2A Tudor inh 44.7µM, G9a inh 39.8µM, Six1-Eya2 blk inconclusive, BAZ2B inh 35.5µM, HP1b chromo inh 20µM
CCCCn1c(O)c(C=NC2CCCCC2N)c(=O)[nH]c1=O (centres undefined)	G9a inh 3.98µM, BAZ2B inh inconclusive
Cc1ccc2c(c1)CC1(CN2C)C(=O)NC(=O)N(C(C)C)C1=O (centres undefined)	G9a inh 31.6µM
O=[N+]([O-])c1cccc(NP(=O)(N2CC2)N2CC2)c1	none (no result: G9a inh, BAZ2B inh)
CCCCC(=O)Nc1c(C(=O)N2CCN(c3ccccc3F)CC2)oc2ccccc12	G9a inh inconclusive (no result: CtBP-E1A blk, Six1-Eya2 blk)
COC(=O)CSc1n[nH]c(=S)s1	JMJD2A Tudor inh inconclusive, G9a inh 7.94µM, HP1b chromo inh 28.2µM
CC(=O)NC1N=C(C)N(c2ccccc2)C1=O (centres undefined)	JMJD2A Tudor inh 44.7µM, G9a inh 3.16µM, HP1b chromo inh inconclusive
NC(Cc1ccccc1)c1csc(Nc2ccccn2)n1 (centres undefined)	CtBP-E1A blk -90.3, Six1-Eya2 blk -86.0 (no result: JMJD2A Tudor inh, G9a inh, BAZ2B inh, HP1b chromo inh)
CCN(CC)C(=O)c1c(C)[nH]c(=S)c(C#N)c1-c1ccco1	JMJD2A Tudor inh 7.94µM, G9a inh 3.16µM
CC(C)Cn1c(-c2cccc(S(=O)(=O)N3CCOCC3)c2)n[nH]c1=S	JMJD2A Tudor inh 7.08µM (no result: CtBP-E1A blk, G9a inh, BAZ2B inh)
